A selection: hits, their analogues and other compounds. The true share with any hit is near 1.2%.
NS1 inh – inhibitors of influenza NS1 protein function | actives 0.4% (n = 270,000) | AID 2326 | Potency, µM (highest dose often 46.1 µM), without a hit: top-dose activity, positive = more growth; calls by dose curve; further: actives are rising curves; nearly all actives have a fitted effect of over 50% in size
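Compounds were scored for reversing the slow growth caused by influenza A NS1 in S. cerevisiae, measured by optical density at 600 nm. Assay medium contained 2% galactose at pH 6.0; NS1-free yeast of the same strain were the positive control.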
LmPK inhibitor – inhibitors of Leishmania mexicana pyruvate kinase; purified LmPK, Kinase-Glo ATP luminescence, 1 h; Potency, µM (doses to about 57.5 µM), for the others: at the top dose activity change, negative = inhibition, actives largely listed as inhibitors; actives 0.37% (n = 290,000); AID 1721; further: on the % scale 0 is the no-effect control and ±100 the full control effect
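qHTS format; LmPK 0.1 nM; substrates PEP 0.5 mM and ADP 0.1 mM. One-hour room-temperature incubation, then coupled luciferase luminescence; 0.5 nM enzyme wells mark activation.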
Tb PYK inh – inhibitors of Trypanosoma brucei pyruvate kinase; actives 0.12% (n = 410,000); AID 624173; Potency, µM (titrated, usually from 76.8 µM), inactives show at the highest dose activity, negative = inhibition, hits mostly inhibitors; TbPYK enzyme, Kinase-Glo Plus ATP luminescence, 45 min; further: on the % scale 0 is the no-effect control and ±100 the full control effect; nearly all actives have a fitted effect of over 50% in size
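In this concentration-response screen, enzyme-free wells defined baseline while DMSO plates tracked drift. Each reaction combined TbPYK, substrate, compound and 130 uM ADP for 45 min at room temperature. Kinase-Glo Plus luminescence gave the signal.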
Giardia FBPA inh – inhibitors of Giardia lamblia fructose-1,6-bisphosphate aldolase; A8B2U2; purified Giardia FBPA; Potency, µM (series often up to 59.6 µM), for the others: at the highest dose activity, negative = inhibition, most hits filed as inhibitors; actives 0.71% (n = 290,000); AID 2451; further: on the % scale 0 is the no-effect control and ±100 the full control effect; nearly all actives have a fitted effect of over 55% in size
Target sequence (A8B2U2 whole entry, looked up): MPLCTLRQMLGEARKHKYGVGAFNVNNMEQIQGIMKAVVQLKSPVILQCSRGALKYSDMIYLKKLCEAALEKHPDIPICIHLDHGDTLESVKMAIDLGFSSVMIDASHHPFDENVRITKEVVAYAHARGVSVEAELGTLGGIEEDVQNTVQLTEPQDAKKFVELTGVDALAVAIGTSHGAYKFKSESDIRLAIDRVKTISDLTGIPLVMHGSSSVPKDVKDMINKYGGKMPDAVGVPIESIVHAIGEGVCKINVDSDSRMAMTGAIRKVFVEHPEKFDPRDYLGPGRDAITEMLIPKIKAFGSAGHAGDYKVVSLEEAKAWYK
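Giardia FBPA (40 nM reagent) was preincubated 10 min at RT with compound (up to 57.5 uM final), then substrate plus GAPDH/TPI/NAD/arsenate coupling system with diaphorase/resazurin was added; resorufin fluorescence (525/598 nm) was read after 20 min.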
AMA1-RON2 inh – inhibitors of Plasmodium falciparum AMA1-RON2 interaction; AlphaScreen AMA1-biotinylated RON2 peptide binding; Potency, µM (doses to about 58.2 µM), for the others: at the top dose activity change, negative = inhibition, usual class: inhibitors; actives 0.2% (n = 360,000);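 further: 0% = vehicle wells and -100% = peptide control; nearly all actives have a fitted effect of over 45% in size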
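AMA1 (3D7) with his tag at 25 nM final met compounds first, then biotinylated RON2 peptide at 25 nM; detection used donor plus acceptor beads, 10 µg/mL apiece, read by AlphaScreen after 30 min at room temperature.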
Active calls of the source: *; ? = inconclusive; / = no result shown; [ ] = another dose, or the depositor's remark. Unless noted, the call rests on the fitted dose curve; in most records, active means well fitted curve in the direction sought with a large enough effect; inconclusive means small, poorly fitted or top-dose-only effect, or another doubt; inactive means no such curve, though single readings can be large; an effect the other way counts as inactive or inconclusive. Potency means the concentration at half of the fitted maximal effect.

SMILES | NS1 inh | LmPK inhibitor | Tb PYK inh | Giardia FBPA inh | AMA1-RON2 inh
O=C(NCc1ccccc1)N[C@@H](Cc1ccccc1)C(=O)O | 6.4% | -1.4% | -0.5% | 10.7% | -6.7%
O=c1c(-c2ccccc2)nc2cnc(N3CCOCC3)nc2n1CCc1ccccc1 | / | / | / | -0.4% | /
OCCC1CN(Cc2c(O)ccc3ccccc23)CCN1CCc1ccccc1 (stereo unspecified) | -1.0% | 7.3% | -11.7% | 19.9µM* | -20.8%
Cc1cccc(S(=O)(=O)NC(=O)C2(C)CCN2C(=O)Cc2cc(F)ccc2F)c1 (stereo unspecified) | / | / | -10.3% | / | 39.8µM*
CO[C@H]1C[C@@H]2CC[C@@H](C)[C@@](O)(O2)C(=O)C(=O)N2CCCC[C@@H]2C(=O)O[C@H]([C@H](C)C[C@@H]2CC[C@H](OCCO)[C@H](OC)C2)CC(=O)[C@H](C)C=C(C)[C@@H](O)[C@@H](OC)C(=O)[C@H](C)C[C@H](C)C=CC=CC=C1C | / | / | 0.0% | / | /
COC1=C(OC)C(=O)C(CCCCCCCCCCO)=C(C)C1=O | / | 15.3% | 10.2% | 4.46µM* | /
CCOC(=O)c1c(C)oc2c1c(C=NCCO)c(O)c1ccccc12 | -12.4% | -5.6% | -5.0% | 1.99µM* | 77.4%
Nc1ccc(N(CCO)CCO)cc1 | 1.6% | -18.5% | -8.9% | 5µM* | -23.0%
NC(N)=Nc1ccc(-c2ccc(N=C(N)N)cc2)cc1 | -0.5% | / | / | / | /
COc1ccc(S(=O)(=O)N2CCN(C3CCCCCCC3)CC2)cc1 | 3.2% | -2.7% | 2.8% | ? | -8.5%
c1ccc(-c2noc(-c3ccc4c(c3)OCO4)n2)cc1 | 1.5% | 15.8µM* | -14.9% | 4.3% | 21.8%
COc1ccc(CC(N)C(=O)N[C@H]2[C@@H](O)[C@H](n3cnc4c(N(C)C)ncnc43)O[C@@H]2CO)cc1 (stereo partly specified) | / | / | / | -19.3% | /
COc1ccccc1CNc1nc(-c2ccccc2OC)nc2ccccc12 | / | / | / | 1.3% | /
Cc1cc2c(cc1C)CN(c1ccccc1)C2 | 2.9% | 15.8µM* | -13.4% | -5.2% | -7.4%
O=c1[nH]c(=O)c2[nH]c(=O)[nH]c2[nH]1 | / | / | 1.1% | / | /
Cc1cccc(-c2n[nH]c(=S)n2-c2ccccc2)c1[N+](=O)[O-] | 18.3% | ? | 7.08µM* | 2.2% | 32.0%
COc1ccccc1-c1nn2c(-c3ccco3)nnc2s1 | -57.6% | 2.7% | -9.9% | -8.5% | -11.2%
FC(F)(F)c1ccccc1-c1cncnc1NCCc1cnc[nH]1 | / | / | / | 4.9% | /
O=C1C(=O)c2ccccc2C(O)=C1CCCCl | -46.6% | -2.1% | -13.8% | 3.54µM* | -2.7%
Cc1ccc(CNc2ccc(O)cc2)cc1 | -13.4% | -9.6% | -28.0% | 3.54µM* | 31.0%
CSc1ncnc2c1ncn2C1OC(CO)C(O)C1O (stereo unspecified) | / | / | / | 4.6% | /
Cc1ccc(NC(=O)Cn2sc3nc(C)cc(C)c3c2=O)c(Cl)c1 | 0.1% | -18.0% | 2.51µM* | -17.0% | -5.1%
NS(=O)(=O)c1ccc(N/N=C/c2ccc(O)c(O)c2O)c([N+](=O)[O-])c1 | 11.6% | -5.9% | -20.9% | 7.92µM* | ?
COC1=CC(=O)C(O)=C/C1=C\C=C\c1ccccc1 | / | / | / | 22.3µM* | /
CCOc1ccc(NC(=O)C2CCN(c3nnc(-n4c(C)ccc4C)s3)CC2)cc1 | / | / | -0.5% | / | /
SMILES | NS1 inh | LmPK inhibitor | Tb PYK inh | Giardia FBPA inh | AMA1-RON2 inh
S=c1[nH]nc(-c2ccc(Cl)cc2)n1Cc1ccccc1 | 12.4% | 12.6µM* | ? | 13.0% | 58.4%
Cc1[nH]c2ccccc2c1C1=CC(=O)C=CC1=O | / | / | 3.98µM* | / | -28.9%
NS(=O)(=O)c1ccc(N=Nc2ccc(=O)[nH]c2O)cc1 | 13.4% | 15.8% | -16.6% | 5.61µM* | -20.1%
Cc1ccc(/C=C2/NC(=O)N(Cc3ccccc3)C2=O)s1 | 3.98µM* | 3.9% | ? | -4.3% | 7.8%
Cn1sc(=O)n(Cc2ccccc2)c1=O | / | / | / | -24.8% | /
CCc1cc(=O)oc2cc(C)c(CN3CCCC3)c(O)c12 | ? | 1.7% | -10.9% | -17.2% | 11.9µM*
CCOc1cc(C(=O)N(Cc2nc(-c3ccc(C)cc3)no2)C(C)C)cc(OCC)c1OCC | / | / | -1.1% | / | /
